Screening results deposited in PubChem by several laboratories.
PLC-gamma1 inh – PLC-gamma1 (human) inhibition, primary screen | purified PLC-gamma1, fluorogenic substrate, fluorescence | inhibition, % at 12.2 µM | 0.84% of 370,000 active | AID 720700
PLCb3 inh – blocks human PLC-beta3 enzyme activity | Q01970 | Purified PLC-beta3, fluorogenic substrate, fluorescence | inhibition, % at 12.2 µM | 0.18% of 370,000 active; in the data active = inhibition above about 11%;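 note: 0% = median of compound wells on plate and 100% = full blocker control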
NPR1 activator – GC-A (human) enzyme activation | 0.14% of 370,000 active | HEK293 GC-A cells, cGMP TR-FRET, EC30 ANP; 0% at EC30 ANP, 100% saturating ANP | P16066 | activation, % at 10 µM | AID 1671463; in the data active = activation above about 40%
GC-B act – GC-B (human) receptor activation. P20594. HEK293-GC-B cells, CNP EC30, cGMP TR-FRET; 0% at EC30 CNP, 100% saturating CNP. activation, % at 10 µM. 0.11% of 370,000 active;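 active = activation at 10 µM reaching about 35% in either raw or pattern-adjusted values, limit read from the data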
PLCgamma1 ctr – PLC-gamma1 inhibition, counter-screen for PLC-beta3 hits; shares compounds with PLC-gamma1 inh; purified PLC-gamma1, fluorogenic substrate, fluorescence; inhibition, % at 12.3 µM; 3.1% of 3,300 active; AID 743258
PLCbeta3 conf – human PLC-beta3 inhibition, confirmation; purified PLC-beta3, fluorogenic substrate fluorescence; 1% of 3,300 active; shares compounds with PLC-gamma1 inh; inhibition, % at 12.3 µM; in the data active = inhibition above about 11%
* marks the source's active call; other numbers are inactive results; x = no result given. An excerpt weighted towards active compounds, which were near 1.2% of everything screened. Cut-off read from the data, not from the text of the source, unless noted: active = inhibition above about 9.5%; inactive = the rest.

SMILES	PLC-gamma1 inh	PLCb3 inh	NPR1 activator	GC-B act	PLCgamma1 ctr	PLCbeta3 conf
COc1cccc(CNC(=O)[C@H]2CCCN2C(=O)[C@H]2CCCN2)c1	1	-1	3	0	x	x
O=C(CCNc1ccc(Cl)cc1)c1cccs1	3	2	2	0	x	x
O=C(CSc1nc(=O)n(CCN2CCOCC2)c2c1CCCC2)Nc1cccc([N+](=O)[O-])c1	3	19*	3	-5	-3	-2
COc1ccc(S(=O)(=O)N(C)CC(=O)Nc2ccc(F)cc2)cc1	7	11*	x	x	-2	1
COc1ccc(C(=O)Nc2ccc3c(c2)nc(CN2CCN(C(C)=O)CC2)n3C)cc1	8	11*	0	-2	0	-1
O=S(=O)(Cc1ccc(Cl)cc1)C1CCCCC1O (stereo not drawn)	11*	5	3	0	-4	-1
COc1ccccc1C1C2=C(N=c3s/c(=C/c4cccc(OCC(=O)O)c4)c(=O)n31)c1ccccc1CC2 (stereo not drawn)	-42	-64	-4	0	x	x
COc1ccc(NC(=O)c2cc(-c3cc(F)ccc3OCC3CCCO3)n[nH]2)cc1OC (stereo not drawn)	12*	3	23	31	-2	0
COc1cc(NS(=O)(=O)c2ccc(NC(=S)NC(C)=O)cc2)nc(OC)n1	16*	14*	-3	2	-5	0
COc1ccc(NC(=O)c2c(C)noc2-c2snnc2C)cc1	0	-5	1	8	x	x
COc1ccc(N2CC(C(=O)Nc3cc(C)on3)CC2=O)cc1 (stereo not drawn)	1	0	0	-4	x	x
NC(=O)CN1C(=O)C2C3CCC(C3)C2C1=O (stereo not drawn)	-1	-2	3	5	x	x
Cn1c(=O)c2c(nc(NCc3cccnc3)n2Cc2cccc(C(F)(F)F)c2)n(C)c1=O	12*	6	-1	-2	-2	2
O=C(NCCC1=CCCCC1)c1ccc2c(c1)N(Cc1ccccc1)C(=O)CS2	11*	9	-5	-4	-1	-7
Cc1ccccc1-c1nn[nH]n1	0	1	3	2	x	x
NC1=C(Cl)C(=O)c2ccc(S(N)(=O)=O)cc2C1=O	16*	3	-3	-6	19*	-1
COc1cccc(-c2nnn(CC(=O)NC3CCCC3)n2)c1OC	0	3	2	-3	x	x
Cc1ccc(-c2nn(CCC(=O)O)cc2CCC(=O)O)cc1	2	3	-2	2	x	x
O=C(O)C1C=CC(C(=O)O)c2ccccc21 (stereo not drawn)	1	3	0	-3	x	x
O=S1(=O)C[C@@H](N2CC[C@@H](O)C2)[C@H](COCc2ccccc2)N1	10*	10	4	-5	-1	-1
CCOC(=O)CCCCCC(=O)Nc1ccc2c(c1)C(=O)N([C@H](C)CO)C[C@@H](C)[C@@H](CN(C)C(=O)CCC(F)(F)F)OCCCC[C@H](C)O2	12*	5	5	1	-11	-3
CC(=O)c1cc(-c2ccccc2S(=O)(=O)NC(C)(C)C)c(=O)n2c1CCC2	-1	0	1	-2	x	x
Cc1ccc(NC(=O)CSc2n[nH]c(-c3ccco3)n2)c(C)c1	10*	-12	-1	0	0	-7
CCOC(=O)CNC(=O)Cc1ccc(Cl)cc1	10*	-3	0	-1	-4	0
Cc1ccc(CS(=O)Cc2ccc(C(=O)NCc3ccccc3Cl)o2)cc1 (stereo not drawn)	2	-10	1	2	x	x
SMILES	PLC-gamma1 inh	PLCb3 inh	NPR1 activator	GC-B act	PLCgamma1 ctr	PLCbeta3 conf
COCc1nnc(NC(=O)c2ccc(NC(C)=O)cc2)s1	4	14*	2	-2	-6	-1
O=C(COC(=O)c1ccc(O)cc1O)NC12CC3CC(CC(C3)C1)C2	7	-1	-5	-9	x	x
COc1ccc(-c2nc3ccccn3c2C=O)cc1	-3	-4	4	1	x	x
CCOc1ccc(N(CC(=O)NCCc2ccccc2)C(=O)c2csnn2)cc1	11*	-6	-2	2	3	0
CCn1c(=S)sc2c(=O)n(CC(=O)Nc3cccc(Cl)c3)c(C)nc21	10*	-1	0	-3	9	11*
FC(F)(F)c1ccccc1NC(=S)Nc1ccccc1	11*	-5	5	-8	-3	-2
O=C(Nc1ccccc1)C1Cc2c(-c3cccc(F)c3)ccnc2O1 (stereo not drawn)	2	-1	-3	-6	x	x
COc1cccc(C(=O)NC2CC3CCCC(C2)N3CC(=O)Nc2ccc(N(C)C)cc2)c1 (stereo not drawn)	11*	5	-5	6	-4	0
CCCCC#Cc1cncc(C(=O)N/N=C/c2cccc(OC)c2)c1	-7	-6	-1	1	x	x
CCCCN(CCCC)CC(O)COc1ccccc1C(=O)Nc1ccccc1 (stereo not drawn)	7	11*	-16	-14	0	0
CCOC(=O)N1CCN(C(=O)/C(=C\c2cccs2)NC(=O)c2cccs2)CC1	10*	1	3	2	6	8
Cc1ccc(/C(N)=N/OC(=O)COc2ccccc2Cl)cc1	-1	0	3	-3	x	x
CC(=O)Oc1ccc(C(=O)c2ccccc2)c(OC(C)=O)c1	0	1	7	4	x	x
CC(C)C1N(C(=O)CN2CCCCC2)CCN1S(=O)(=O)c1ccccc1 (stereo not drawn)	-5	-6	0	0	x	x
COc1ccccc1C(=O)N(C)c1nnc(-c2ccccc2)s1	9.7*	4	-10	0	-1	2
Cc1ccc(N(CC(N)=O)C2SC(=O)N(Cc3ccccc3)C2=O)cc1 (stereo not drawn)	9.6*	9	3	0	-6	2
COc1ccc(CNC(=O)c2cc(S(=O)(=O)N3CCCCC3)ccc2Cl)cc1OC	1	13*	0	-2	-4	3
CCOC(=O)c1ccc(NC(=O)CSc2nnc(SCc3cccc4ccccc34)s2)cc1	12*	9	-1	0	-5	-7
COc1ccc(C2C(C(=O)Nc3ccc(F)cc3)CCC(=O)N2c2ccc(OC)cc2)cc1 (stereo not drawn)	0	1	0	-4	x	x
O=C(COC(=O)COc1ccccc1[N+](=O)[O-])NCc1ccc2c(c1)OCO2	13*	8	-2	-6	-5	0
O=C(c1ccccc1F)N(NC(=O)C(O)(c1ccccc1)c1ccccc1)c1ccccc1	3	-3	-4	-3	x	x
COc1ccc(C2=NN(C(=O)CCCC(=O)O)C(c3cn(-c4ccccc4)nc3-c3ccccc3)C2)cc1 (stereo not drawn)	14*	7	-13	-3	-1	-11
Cc1ccccc1S(=O)(=O)NCc1cccnc1	-2	3	1	2	x	x
CC(=O)N=c1sc(C(C)(C)C)c(C)n1C	9.8*	1	6	1	-2	-4
